From PubChem BioAssay AID686978 (National Center for Advancing Translational Sciences (NCATS), 2013)
About 64,000 (15%) of roughly 420,000 compounds were called active. Another 27% or so got no clear call; they are omitted. Not all results are given here. Values without a mark were called inactive. Calls follow the shape of the dose curve; as a rule, active = well fitted inhibition curve with a large enough effect; inconclusive = small, poorly fitted or top-dose-only effect; inactive = flat fitted curve, though single readings scatter.

Assay: qHTS for Inhibitors of human tyrosyl-DNA phosphodiesterase 1 (TDP1): qHTS in cells in absence of CPT; also: nearly all actives have a fitted effect of over 55% in size
Details: DT40 Tdp1-/- hTDP1 cells, no CPT, ATP luminescence, 48 h; activity change, negative = growth inhibition: at 46.2 µM (top of the series)
Description: Human tyrosyl-DNA phosphodiesterase 1 (TDP1) is a novel repair gene, and we propose to use it as a new target for anticancer drug development. TDP1 is not an essential protein, but under treatment with topoisomerase I poison (camptothecin: CPT), TDP1 works as a critical factor for cell survival. To directly identify novel TDP1 inhibitors active in a cellular environment, we have knocked-out the Tdp1 gene in chicken DT40 cells (Tdp1-/-) and generated a complemented counterpart cells that contains a stable transfection of the human TDP1 gene (Tdp1-/-;hTDP1 cells). For the primary screen, Tdp1-/-;hTDP1 cells will be exposed to small molecules in the presence or absence of CPT, and their growth kinetics will be evaluated after 48 hours by measuring ATP activity. […] The hit compounds will then be evaluated in the presence or absence of CPT using Tdp1-/- cells. […] In tertiary assays, biochemical gel-based assays will be used to assess whether the hit compounds specifically target TDP1.
To this end, we have screened this cell line against the MLSMR in two primary screens. In one screen we add CPT and in the other we screen in the absence of CPT; this AID represents the screen where CPT was absent.
NIH Chemical Genomics Center [NCGC]
NIH Molecular Libraries Probe Centers Network [MLPCN]
Assay Submitter (PI): Yves Pommier, NCI
DT40-hTDP1 cells without 20 nM Camptothecin (add 20 microL of DMSO in 1 L of cell culture medium) were dispensed at 400 cells/5microL/well in tissue culture treated 1536-well white wall/solid bottom assay plates (Greiner Bio-One North America, NC, U.S.A.) using a Multidrop Combi 8 channel dispenser (Thermo Fisher, Waltham, MA, USA). 23 nL compounds and controls were transferred using the pin tool (Kalypsys, San Diego, CA, USA) to the assay plates. The assay plates were then incubated at 37 masculineC for a minimum 48 hr. Three microL of Cell Titer Glo solution was added to the plates and incubated at RT in dark for 30 min. Luminescence was read using ViewLux (Perkin Elmer) with 1 sec exposure slow speed, high gain and 2x binning.
% is scaled to controls: 0 for no effect and ±100 for the full control effect; potency is read from the fitted curve at half-maximal effect.

Structure (SMILES)	activity change, negative = growth inhibition	Potency
NC(=O)C[C@@H]1NC(=O)CNC(=O)c2cc([N+](=O)[O-])cc(I)c2NCCC(C(N)=O)NC1=O (some centres not stated)	18.2%	–
CCOC(=O)N1CCN(C(=O)C2CCN(c3ncnc4c3sc3cccc(F)c34)CC2)CC1	–	5.8 µM (active)
O=S(=O)(NC1CC1)c1ccc(Cl)cc1	1.98%	–
CCCOc1ccc(N2CC(C(=O)Nc3ccccn3)CC2=O)cc1 (configuration not stated)	-2.41%	–
COC(=O)[C@@H]1C[C@@]2(O)[C@@H](O)[C@@H](O)[C@@H](O)C[C@H]2N1Cc1ccc(C)s1	-22.7%	–
NS(=O)(=O)c1ccc(CCNC(=S)Nc2ccc(S(N)(=O)=O)cc2)cc1	0.29%	–
N#Cc1c(-c2ccccc2)cc(-c2ccccc2)nc1SCC(=O)O	10.7%	–
CN1C[C@@H](CO)O[C@@H](n2cnc3c(N4CCN(CCO)CC4)ncnc32)C1	-5.1%	–
CCOC1CS(=O)(=O)CC1OCC (configuration not stated)	2.48%	–
COC(C(=O)Nc1ccc(S(=O)(=O)Nc2ccc(C)c(C)c2)cc1)c1ccccc1 (configuration not stated)	–	14.6 µM (active)
CN1C=CC=C/C1=C1\SC(=S)N(Cc2ccccc2)C1=O	-9.29%	–
COc1ccc(C(=O)COC(=O)c2c(C)noc2C)cc1Cl	-23.2%	–
COc1cc(C(O)c2nc3ccccc3n2C)cc(OC)c1OC (configuration not stated)	–	18.4 µM (active)
Cn1c(=O)n(C)c2cc(C(=O)Nc3ccc(Br)cc3)ccc21	-23%	–
O=C(CN1C(=O)NC2(CCCCC2)C1=O)N1CCN(C(=O)c2cccs2)CC1	-3.5%	–
O=S(=O)(c1ccc(F)cc1)N1CCN=C1SCc1cccc(F)c1	-19.7%	–
C[C@@H]1O[C@@H](OC[C@H]2O[C@@H](Oc3c(-c4cccc(O)c4O)oc4cc(O)cc(O)c4c3=O)[C@H](O)[C@@H](O)[C@@H]2O)[C@H](O)[C@H](O)[C@H]1O	-5.29%	–
COc1ccc(C(=O)O)cc1S(=O)(=O)NC1CCN(Cc2ccccc2)CC1	–	inactive
NC(=O)C1(N2CCCCC2)CCN(C(=O)c2ccc(C#Cc3ccccc3)o2)CC1	-29.5%	–
Clc1cccc(N=C2NN=C(c3ccc4c(c3)OCCO4)CS2)c1	–	10.3 µM (active)
COc1cc(NC(=O)C2=CC(c3ccc(C)cc3)=NS(=O)(=O)N2C)cc(OC)c1OC	-45.5%	–
COc1cc(OC)c(C2C=C(C(=O)O)Nc3ncnn32)cc1OC (configuration not stated)	31.7%	–
C[C@H](NC(=O)OC(C)(C)C)c1nnc(SCC(N)=O)o1	0.895%	–
CCOC(=O)c1ccccc1NC(=O)COC(=O)CCC(=O)N1CCOCC1	-1.44%	–
COc1ccc(C2CC(c3ccccc3)Nc3ncnn32)cc1 (configuration not stated)	-9.25%	–
N#Cc1cccc(-c2ccc3ncnc(NCc4cccs4)c3c2)c1	–	23.1 µM (active)

Structure (SMILES)	activity change, negative = growth inhibition	Potency
CCOC(=O)c1ccc(NC(=O)CSc2nc3c([nH]c4ccccc43)c(=O)n2C)cc1	–	9.2 µM (active)
O=C(COC(=O)Cn1[nH]c(=O)c2ccccc2c1=O)Nc1c(Cl)cccc1C(F)(F)F	-0.552%	–
CN1CCN(C(CNS(=O)(=O)c2cccs2)c2cccnc2)CC1 (configuration not stated)	7.04%	–
N#C/C=C(/c1ccc(F)cc1)N1CCOCC1	-5.74%	–
COc1cc(OC)cc(C(=O)Nc2ncc3c(n2)CC(C)(C)CC3=O)c1	-8.15%	–
C=CCNC(=O)CC12CC3CC(C1)CC(CC(=O)NCC=C)(C3)C2	-16.4%	–
O=C(Nc1ccncc1)c1ccc([N+](=O)[O-])cc1Cl	-29.3%	–
Cc1noc(C)c1S(=O)(=O)N(C)C[C@H]1Oc2ccc(NC(=O)C3CCCCC3)cc2C(=O)N([C@H](C)CO)C[C@@H]1C	-13.7%	–
O=C(O)c1ccc(N/N=C/c2ccc3ncccc3c2)cc1	-3.17%	–
CCC12CN3CC(CC)(CN(C1)C31C(=O)N(C)c3ccc(C)cc31)C2=O (configuration not stated)	-22.5%	–
CCn1c(SCC(=O)Nc2cccc(F)c2)nnc1-c1cc2cc(Br)ccc2o1	-17.3%	–
O=S(=O)(c1ccc(Br)cc1)N1CCC(c2nc3ccccc3[nH]2)CC1	–	20.6 µM (active)
O=C(/C=C/c1ccccc1[N+](=O)[O-])NCC1CCCO1 (configuration not stated)	6.91%	–
CCc1ccccc1NC(=O)c1ccc2c(c1)CCN2S(C)(=O)=O	-7.89%	–
CC(C)(C)OC(=O)N(Cc1ccccc1)Cc1ccc(OCc2cccc(NC(=O)c3ccccc3)c2)cc1	–	18.4 µM (active)
CCOC(=O)c1ccccc1NS(=O)(=O)c1ccc(OC)cc1	–	14.6 µM (active)
Cc1ccc(S(=O)(=O)N(Cc2nc(-c3ccc(Cl)cc3)no2)C2CCCCC2)cc1	–	16.4 µM (active)
Cn1nnnc1NCc1ccc(Cl)c(Cl)c1	-15%	–
O=C(c1c(Cl)cccc1Cl)N1CCN(c2cccc3[nH]ccc23)CC1	-22.9%	–
CN(C)c1ccnc(Nc2ccc(F)cc2)c1C#N	-0.174%	–
Cc1cc2c(cc1C)[n+](C)cn2CC(O)COCC1CC=CCC1 (configuration not stated)	–	1.84 µM (active)
C/C(=N\Nc1ccccc1)c1cccs1	-19.2%	–
Cc1ccc(C)c(Cn2c(=O)n(CCC(=O)NCc3ccc4c(c3)OCO4)c(=O)c3sccc32)c1	-26%	–
Cc1ccc(S(=O)(=O)CCC(=O)OCC(=O)N(C)Cc2ccccc2)cc1	-3.82%	–
CCN(CC)C(=O)CSC1c2ccccc2C(=O)N1c1ccccc1 (configuration not stated)	-17.6%	–
Cc1ccc(-c2nc(C)sc2CC(=O)O)cc1	0.642%	–
